NPC1 prom act: NPC1 promoter activation; Huh7 NPC1 promoter luciferase reporter, 24 h; Potency, µM (series often up to 9.22 µM), for the others: top-dose activation, usual class: activators; 2.4% of 320,000 active; further: % of control where 0% means no effect; nearly all actives have a fitted effect of over 60% in size
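Luciferase expression driven by the NPC1 promoter was measured in stably transfected Huh7 cells after a 24 h compound incubation, using a luciferase reagent and a luminescence read.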
Rab9 promoter act: activates the Rab9 promoter; Huh7 Rab9 promoter-luciferase reporter, luminescence, 24 h; Potency, µM (series often up to 9.22 µM), without a hit: top-dose activation, negative = inhibition, hits mostly activators; 2.8% of 320,000 active; AID 485297; further: % of control where 0% means no effect; nearly all actives have a fitted effect of over 60% in size
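Promoter activation is measured as luciferase luminescence in Huh7 cells stably transfected with a Rab9 promoter–luciferase construct, following 24 h compound exposure at 37 °C and 10 min reagent incubation at ambient temperature.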
FLuc modulator: inhibits or activates purified firefly luciferase, miR-21 counter-screen | P08659 | purified FLuc, Km substrates, luminescence inhibition | Potency, µM (titrated, usually from 57.5 µM), inactives show top-dose activity change, negative = inhibition, hits mostly inhibitors | 6.9% of 360,000 active | AID 588342;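 further: plate controls were vehicle for no effect and reference inhibitor for full effect; nearly all actives have a fitted effect of over 55% in size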
Target sequence (P08659 whole entry, looked up): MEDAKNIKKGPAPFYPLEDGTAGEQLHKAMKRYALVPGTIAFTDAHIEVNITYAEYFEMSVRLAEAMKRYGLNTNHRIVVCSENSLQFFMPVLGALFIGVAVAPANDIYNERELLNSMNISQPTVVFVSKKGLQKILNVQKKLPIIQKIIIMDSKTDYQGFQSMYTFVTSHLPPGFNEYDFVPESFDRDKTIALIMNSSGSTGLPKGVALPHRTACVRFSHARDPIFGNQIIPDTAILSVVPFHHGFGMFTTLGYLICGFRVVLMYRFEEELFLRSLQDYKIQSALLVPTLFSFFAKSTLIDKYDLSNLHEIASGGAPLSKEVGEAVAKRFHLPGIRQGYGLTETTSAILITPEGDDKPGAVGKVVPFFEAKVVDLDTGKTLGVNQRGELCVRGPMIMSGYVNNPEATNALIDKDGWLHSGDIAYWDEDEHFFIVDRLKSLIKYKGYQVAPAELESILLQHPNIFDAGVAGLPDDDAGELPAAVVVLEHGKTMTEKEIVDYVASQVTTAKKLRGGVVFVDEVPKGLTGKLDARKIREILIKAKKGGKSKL
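Purified P. pyralis luciferase, 10 nM final, with Km-level 10 uM D-luciferin and 10 uM ATP in 50 mM Tris acetate pH 7.5, 10 mM Mg acetate, 0.01% Tween-20, 0.05% BSA; 6-point qHTS titration about 60 µM downward; luminescence read.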
SMN2 splice up: enhancers of SMN2 splice variant expression | HEK293 SMN2-luciferase splicing reporter, luminescence, 30-36 h | 2.8% of 210,000 active | AID 1458 | Potency, µM (series often up to 46.1 µM), inactives show at the top dose activity change, positive = activation, most hits filed as activators; further: % of control where 0% means no effect; nearly all actives have a fitted effect of over 55% in size
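HEK293 cells carry an SMN2 […]–luciferase reporter in which exon 7 inclusion puts luciferase in frame. Cells were plated 10-12 h before compound addition, then incubated 30-36 h at 37C. ONE-Glo luminescence was read; sodium butyrate at 4.5 mM final served as control.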
ELG1 repair inh: ELG1-dependent DNA repair inhibition; HEK293T ELG1-luciferase reporter, luminescence, 16 h; DNA damage induced by 5-fluorouridine; Potency, µM (top dose mostly 46.1 µM), for inactives: top-dose activity change, negative = inhibition, actives largely listed as inhibitors; 2.3% of 330,000 active; AID 504467; further: on the % scale 0 is the no-effect control and ±100 the full control effect; nearly all actives have a fitted effect of over 55% in size
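In this reporter screen, reduction of luminescence relative to DMSO vehicle indicated activity. Compounds and 5-fluorouridine were added together to 2,000 cells per well, incubated for 16 hr at 37 °C, then developed with ONE-Glo.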
ELG1 genotox: genotoxicity induction in ELG1-luciferase HEK293T cells | 1.3% of 330,000 active | Potency, µM (doses to about 46 µM), for the others: at the highest dose activity change, positive = activation, actives largely listed as activators | HEK293T ELG1-luciferase reporter, luminescence, 16 h; further: % of control where 0% means no effect; nearly all actives have a fitted effect of over 60% in size
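HEK293T cells expressing luciferase-tagged ELG1 were treated with compound or DMSO for 16 hr at 37°C. Luciferase activity was then read after 30 min with ONE-Glo at room temperature; rising signal flags genetic stress.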
An asterisk follows results filed as active; ? = inconclusive; · = no result given. Shown are actives, neighbours in structure and some others; about 9.2% of the full set was active somewhere. The call rests on the fitted dose curve; in most records, active means well fitted curve in the direction sought with a large enough effect; inconclusive means small, poorly fitted or top-dose-only effect, or another doubt; inactive means no such curve, though single readings can be large; an effect the other way counts as inactive or inconclusive. Potency means the concentration at half of the fitted maximal effect.

SMILES	NPC1 prom act	Rab9 promoter act	FLuc modulator	SMN2 splice up	ELG1 repair inh	ELG1 genotox
Cc1ccsc1/C=N/N=C/c1sccc1C	4µM*	1.6µM*	1.1µM*	·	?	?
COc1ccc(OCC(=O)Nc2cccc(NC(=O)COc3ccc(OC)cc3)n2)cc1	2.5µM*	?	2.1µM*	-11%	?	?
CC1CCN(C(=O)c2ccc(CNS(=O)(=O)c3ccc(C(C)(C)C)cc3)cc2)CC1	·	·	·	·	?	-7%
CN(C)CCN1CC(O)=C(c2nc3ccccc3s2)C1=N	-4%	-2%	-1%	·	-5%	0%
CCOC(=O)c1cccc(NC(=O)C(C)n2nc(C)c3c(C)n(-c4ccccc4)nc3c2=O)c1 (stereo not given)	·	·	-16%	·	·	·
Cc1ccc(-c2nc(C#N)c(NCc3ccco3)o2)cc1	?	?	4.8µM*	?	?	5.8µM*
COc1cc2c(C#N)c(N3CCCC3)nc(N)c2c(N)n1	-1%	-1%	17µM*	·	12%	11%
O=c1c2ccccc2nc(/C=C/c2ccc([N+](=O)[O-])cc2)n1CCCO	-4%	-1%	-1%	-7%	18µM*	-6%
Cc1ccc(-c2nc3ccc(Cl)cc3n2OC(C)C(=O)O)cc1 (stereo not given)	0%	0%	11µM*	?	?	?
CC(NC(=O)OCc1ccccc1)C(=O)Oc1cc2oc(=O)cc(-c3ccccc3)c2cc1Cl (stereo not given)	3%	6%	1%	-30%	21µM*	-9%
N/C(=N\OC(=O)Nc1ccccc1)c1ncc(C(F)(F)F)cc1Cl	24%	?	12µM*	55%	?	23µM*
CCCc1nc(NCC2CCCO2)c2nnn(Cc3ccccc3)c2n1 (stereo not given)	-2%	1%	0%	-19%	26µM*	-4%
Cc1ccc2oc(-c3ccc(NC(=O)CCC(=O)O)cc3)nc2c1	·	·	2.4µM*	11µM*	·	·
CCOC(=O)C1CCN(Cc2nnnn2CCc2ccccc2)CC1	4µM*	1.6µM*	?	·	?	?
N/C(=N\OC(=O)CSc1ccccc1)c1ccccn1	27%	27%	13µM*	·	?	?
COc1ccc(-c2noc(CCC(=O)Nc3cccnc3)n2)cc1	-4%	-2%	?	·	15%	4%
CC1CCc2c(sc(NC(=O)c3nc4ncccn4n3)c2C#N)C1 (stereo not given)	3.2µM*	4.5µM*	7.6µM*	·	?	?
CC1CCCN(C(=O)Cc2cccc3ccccc23)C1 (stereo not given)	1%	4%	-2%	·	19%	15%
COc1cc(C(=O)N/N=C(\C)c2ccccn2)cc(OC)c1OC	-3%	4%	7%	·	3%	6%
Clc1cccc(Nc2nc(-c3ccncc3)cs2)c1	-5%	-2%	-3%	·	-2%	-2%
CCC(NC(=O)CCc1c(C)c2cc3c4c(oc3cc2oc1=O)CCCC4)C(=O)O (stereo not given)	-2%	6%	15µM*	·	?	6%
Cc1nc(-c2cccc(NC(=O)c3ccc(Br)o3)c2)cs1	12%	-2%	?	·	11%	-11%
CCn1c(-c2ccccc2)csc1=Nc1ccc(S(=O)(=O)O)cc1	?	?	3.8µM*	-18%	6%	0%
COC(c1ccccc1)c1nnc(CCC(=O)NC2CCCCC2)o1 (stereo not given)	-2%	-3%	-16%	·	9%	-1%
CN(C)c1ccc(NC(=O)Nc2cccc3ccccc23)cc1	28%	?	2.7µM*	12%	?	16%
SMILES	NPC1 prom act	Rab9 promoter act	FLuc modulator	SMN2 splice up	ELG1 repair inh	ELG1 genotox
O=C(CSc1cn(Cc2ccccc2)c2ccccc12)N1CCOCC1	?	23%	24µM*	13µM*	?	18µM*
COc1cccc(OC)c1C(=O)Nc1nc2ccc([N+](=O)[O-])cc2s1	-2%	0%	?	-1%	1%	0%
Cc1nc2ccc(S(=O)(=O)NCC(=O)Nc3ccc(F)cc3F)cc2s1	·	·	2%	20%	·	·
Cn1ncc(SCc2ccccc2)c(Cl)c1=O	-6%	-26%	-4%	·	8.2µM*	-6%
CCc1cc2cc(C)ccc2nc1SCC(=O)NC1CCCC1	-8%	4%	-3%	·	-3%	-10%
CCOc1ccc(NS(=O)(=O)c2c(C)nc3sccn3c2=O)cc1	1%	3%	2%	·	1%	0%
Cc1ccc(Nc2nc(-c3sc(C)nc3C)cs2)cc1	-18%	0%	12µM*	·	-26%	18%
COc1ccc(CNC(=O)/C=C/c2cc([N+](=O)[O-])ccc2OC(F)F)cc1OC	-2%	1%	2%	-14%	21µM*	-1%
O=C(NCCCN1CCN(c2ccc(F)cc2)CC1)Nc1ccccc1Cl	·	·	-7%	1%	·	·
COc1cccc(/C=C/C(=O)OCC(=O)c2ccc3c(c2)NC(=O)CO3)c1OC	-6%	-8%	-2%	-26%	?	-4%
O=C(NCc1ccccc1)c1cccc(NC(=O)c2ccco2)c1	6%	-5%	-17%	-30%	-27%	3%
CN(C)CCNC(=O)C1CCN(Cc2cc3ccccc3n2Cc2ccccc2)CC1	·	·	0%	·	·	·
COc1ccc(S(=O)(=O)Nc2cccc(-c3ccc(N4CCCC4)nn3)c2)cc1OC	·	·	17µM*	·	·	·
Cc1ccccc1NC(=O)N1c2ccccc2CC1C (stereo not given)	1%	-9%	?	20%	27%	2%
NC(=O)C1CCN(C(=O)CN2C(=O)c3ccccc3S2(=O)=O)CC1	2%	-2%	5%	-14%	-1%	3%
C=CCOc1cccc(C(=O)N2CCCC(CNS(=O)(=O)c3cccs3)C2)c1 (stereo not given)	-2%	-5%	6%	·	-16%	-4%
O=S(=O)(CCSc1ccccn1)c1nc2ccccc2s1	-1%	-4%	3%	11µM*	5%	-10%
CCc1nc2ccc(C)cc2c(C(=O)Oc2cccc3cccnc23)c1C	3%	2%	4%	-15%	?	0%
